This passage reports outcome, Potency and max activation results from PubChem BioAssay (Tox21).

Values joined by “and” are separate entries in the source; they are usually repeats but may differ in a detail not shown here. Identical values can stand only once. Results filed as inconclusive are left out. A structure can be active in one record and inactive in another. Active and inactive are the calls of the source. Unless noted, calls follow the shape of the dose curve; as a rule, active = well fitted curve in the direction sought with a large enough effect in the repeat runs; inconclusive = weak or mixed curves; inactive = no such curve, though single readings can be large; an effect the other way counts as inactive or inconclusive.

For assay [1], the target named is Thyrotropin-releasing hormone receptor (Homo sapiens) (UniProt P34981). The assay can be described thus: qHTS assay to identify small molecule agonists of the thyrotropin-releasing hormone receptor (TRHR) signaling pathway (AID 1346891; calls by dose curve;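 also: HEK293 cells expressing TRHR with calcium dye readout; series mostly up to about 58 µM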). The method, boiled down:
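Cells: TRHR-Hek293, seeded and incubated 18 h. Dye loading: 2 h at 37 °C. Compound added from DMSO stock by pin tool. Read-out: kinetic calcium fluorescence over 3 min.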

A short description of assay [2]: Human pregnane X receptor (PXR) small molecule agonists, qHTS cell viability counter screen (AID 1346977). Also: nearly all actives have a fitted effect of over 50% in size. The method, boiled down: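 Cytotoxicity counter screen run in the same wells as the PXR luciferase assay, using PXR-Luc HepG2 cells in charcoal-stripped serum medium. Viability: CellTiter-Fluor fluorescence after 24hr compound treatment.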
(In general: Quantitative high-throughput screening tests each substance at several concentrations.)

Assay [3] in a line: Caspase-3/7 induction in HepG2 cells by small molecules, qHTS assay (AID 1346978). Also: nearly all actives have a fitted effect of over 15% in size. The method, boiled down: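 Wild-type HepG2 cells, 2,000/well, settled 5 hr at 37 C and 5% CO2, then compound-treated for 17 hr; caspase-3/7 activity read by luminescent Caspase-Glo 3/7 after 30 min at room temperature.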
Assay [4] in a line: Caspase-3/7 induction in CHO-K1 cells by small molecules, qHTS cell viability counter screen (AID 1346979). Also: nearly all actives have a fitted effect of over 35% in size. Also: potency is read from the fitted curve at half-maximal effect. The method, boiled down: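 Cytotoxicity counter screen run in parallel with the caspase-3/7 assay: CHO-K1 cells, 16hr compound treatment at 37C, then CellTiter-Fluor for 1hr before fluorescence reading.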
The nature of assay [5]: Caspase-3/7 induction in CHO-K1 cells by small molecules, qHTS assay (AID 1346980). Also: nearly all actives have a fitted effect of over 15% in size. The method, boiled down: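 Wild-type CHO-K1 cells exposed to compounds for 17hr at 37 C, 5% CO2. Caspase-3/7 activity then measured by Caspase-Glo 3/7 luminescence after 30min at room temperature.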
Assay [6] is described as follows: Caspase-3/7 induction in HepG2 cells by small molecules, qHTS cell viability counter screen (AID 1346981). Also: nearly all actives have a fitted effect of over 30% in size. Also: potency is read from the fitted curve at half-maximal effect. The method, boiled down:
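HepG2, WT, 2,000 cells/well; 5 hr pre-incubation 37 C/5% CO2; compound pin-transferred from DMSO; 16 hr exposure; CellTiter-Fluor, 1 hr; fluorescence read.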

The target of assay [7] is Nuclear receptor subfamily 1 group I member 2 (Homo sapiens) (UniProt O75469). Put plainly: Human pregnane X receptor (PXR) small molecule agonists, qHTS assay (AID 1346982). Also: nearly all actives have a fitted effect of over 35% in size. Also: potency is read from the fitted curve at half-maximal effect. The method, boiled down: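 Luciferase signal from ONE-Glo (30 min, room temperature) measured activation of hPXR-driven CYP3A4 reporter expression in PXR-Luc HepG2 cells treated with compounds for 24 hr at 37 C.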

Assay [8] deals with Nuclear receptor subfamily 1 group I member 2 (Rattus norvegicus) (UniProt Q9R1A7). The assay can be described thus: Rat pregnane X receptor (rPXR) activation by small molecules, qHTS assay (AID 1346983). Also: nearly all actives have a fitted effect of over 20% in size. The following applies: rPXR luciferase reporter cells, One-Glo luminescence, 24 h; stronger effect = higher value. The method, boiled down: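 Cell-based rPXR activation assay: rPXR cells, 2,000 per well, rested 5hr at 37 C, then exposed to compounds in DMSO for 24 hr at 37 C. Luciferase activity read by One-Glo luminescence after 30 min at room temperature.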

Assay [9] concerns the target Nuclear receptor subfamily 1 group I member 2 (Homo sapiens) (UniProt O75469). The assay can be described thus: CYP3A4 induction through human pregnane X receptor (PXR) by small molecules, qHTS assay (AID 1346984). Also: nearly all actives have a fitted effect of over 40% in size. The method, boiled down: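 Luminescence readout: luciferase signal after One-Glo (30 min, room temperature), following 3 h at 37C with 3uM final Luciferin-IPA P450 substrate. Cells were DPX-2 (HepG2, PXR/CYP3A4-luc co-transfected) dosed for 24 h.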

Assay [10] has the same target. Put plainly: Human pregnane X receptor (PXR) activation by small molecules, qHTS assay (AID 1346985). Also: nearly all actives have a fitted effect of over 40% in size. Put shortly:
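DPX-2 cells (HepG2 co-transfected with a PXR response element and a CYP3A4-promoter luciferase construct) were seeded at 2,000 per well, rested 5 hr at 37C, then exposed to DMSO-dissolved compounds for 24 hr. Activation was read as luciferase luminescence.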
% is scaled to controls: 0 for no effect and ±100 for the full control effect.

Sequence of Nuclear receptor subfamily 1 group I member 2 (Homo sapiens) (O75469 whole entry, looked up): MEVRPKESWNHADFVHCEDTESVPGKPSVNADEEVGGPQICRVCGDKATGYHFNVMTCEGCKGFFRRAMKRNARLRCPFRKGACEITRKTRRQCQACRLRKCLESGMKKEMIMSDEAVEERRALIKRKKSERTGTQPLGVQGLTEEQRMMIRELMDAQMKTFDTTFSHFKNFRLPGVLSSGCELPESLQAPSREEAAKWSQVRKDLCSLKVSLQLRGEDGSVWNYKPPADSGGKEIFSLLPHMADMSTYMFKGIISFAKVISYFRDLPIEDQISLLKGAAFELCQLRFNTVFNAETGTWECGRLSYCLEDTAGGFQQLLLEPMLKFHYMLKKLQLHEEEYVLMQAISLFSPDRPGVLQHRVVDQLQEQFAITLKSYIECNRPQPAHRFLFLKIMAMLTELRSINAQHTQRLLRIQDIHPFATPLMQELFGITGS
Sequence of Thyrotropin-releasing hormone receptor (Homo sapiens) (P34981 whole entry, looked up): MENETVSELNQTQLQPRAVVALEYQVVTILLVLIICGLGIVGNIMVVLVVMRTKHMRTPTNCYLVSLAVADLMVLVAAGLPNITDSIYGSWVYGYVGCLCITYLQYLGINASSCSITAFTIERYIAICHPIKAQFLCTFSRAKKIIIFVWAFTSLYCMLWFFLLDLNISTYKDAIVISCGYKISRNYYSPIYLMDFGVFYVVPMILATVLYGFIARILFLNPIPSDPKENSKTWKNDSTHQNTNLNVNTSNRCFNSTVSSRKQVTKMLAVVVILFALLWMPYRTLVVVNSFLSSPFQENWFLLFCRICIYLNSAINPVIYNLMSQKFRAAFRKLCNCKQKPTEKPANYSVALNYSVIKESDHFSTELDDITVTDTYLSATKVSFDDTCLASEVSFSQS
Sequence of Nuclear receptor subfamily 1 group I member 2 (Rattus norvegicus) (Q9R1A7 whole entry, looked up): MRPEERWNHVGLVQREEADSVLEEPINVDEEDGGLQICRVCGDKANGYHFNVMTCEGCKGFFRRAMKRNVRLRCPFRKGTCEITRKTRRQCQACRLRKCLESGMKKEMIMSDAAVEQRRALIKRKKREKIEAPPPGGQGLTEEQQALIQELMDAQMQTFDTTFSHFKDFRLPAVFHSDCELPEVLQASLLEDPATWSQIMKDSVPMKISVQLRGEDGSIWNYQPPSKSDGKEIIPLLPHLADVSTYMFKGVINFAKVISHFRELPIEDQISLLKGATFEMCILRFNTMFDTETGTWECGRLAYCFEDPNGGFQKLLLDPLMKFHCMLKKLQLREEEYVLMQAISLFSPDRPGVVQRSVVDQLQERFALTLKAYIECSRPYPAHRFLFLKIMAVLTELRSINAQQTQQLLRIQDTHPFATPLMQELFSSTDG

`OCc1cccc(Oc2ccccc2)c1`: the call in assay [1] and in assay [5] was inactive. The Potency result in assay [2], in assay [3], in [4] and in assay [6] was “inactive” each time.
`CC1(C)S[C@@H]2[C@H](NC(=O)COc3ccccc3)C(=O)N2[C@H]1C(=O)O`: the call in assay [1] and in [5] was inactive. The Potency entry in [2], in assay [3], in [4], in assay [6] and in [7] was “inactive” each time.
With `C=CC(=O)OCCC(=O)O`, the outcome in assay [1] and in [5] was inactive. The Potency entry in [2], in assay [3], in assay [4], in [6] and in assay [7] was “inactive” in each case.
Consider `CCO[Si](CCCN)(OCC)OCC`, for which the call in assay [1] and in [5] was inactive. In addition, the Potency entry in assay [2], in [3], in [4], in [6] and in assay [7] was “inactive” each time.
Take `C=Cc1ccc(C)cc1`: the molecule was classed as inactive in assay [1] and in assay [5]. In addition, the Potency entry in [2], in assay [3], in [4], in assay [6] and in assay [7] was “inactive” each time.
On to `COc1ccc(CCC(C)=O)cc1`, for which the molecule was classed as inactive in assay [1] and in assay [5]. Besides, the Potency result in assay [2], in assay [3], in assay [4], in assay [6] and in assay [7] was “inactive” each time.
`CC(O)CC(C)(C)O` (stereo unspecified): the molecule was classed as inactive in assay [1] and in assay [5]. Moreover, the Potency result in [2], in [3], in [4], in assay [6] and in [7] was “inactive” in each case.
Consider `CC(=O)CCC=C(C)C`, for which the call in assay [1] and in assay [5] was inactive. Moreover, the Potency result in assay [2], in assay [3], in [4], in assay [6] and in assay [7] was “inactive” in each case.
For the molecule `CCCCCCO`, the molecule was called inactive in assay [1] and in [5]. In addition, the Potency result in [2], in assay [3], in assay [4], in [6] and in assay [7] was “inactive” in each case.
Take `CC(=O)c1ccc(O)cc1`: the molecule was classed as inactive in assay [1] and in assay [5]. In addition, the Potency result in assay [3], in assay [4], in [6] and in assay [7] was “inactive” in each case.
Take `CCCCCCCCCCN`: the result in assay [1] and in [5] was inactive. For the same molecule, the Potency entry in assay [3], in assay [4], in assay [6] and in assay [7] was “inactive” in each case.
With `CC1(C)OC[C@@H]2O[C@@]3(C(=O)O)OC(C)(C)O[C@H]3[C@@H]2O1`, the outcome in assay [1], in assay [5] and in assay [10] was inactive. For the same molecule, the Potency result in [2], in assay [3], in assay [4], in assay [6], in [7] and in [9] was “inactive” throughout. The max activation in assay [8] is -1.74% (inactive).
Take `CC(=O)OCc1ccccc1`: the molecule was called inactive in [1] and in [5]. The Potency result in [3], in [4], in [6] and in assay [7] was “inactive” in each case.
On to `CN(C)c1ccc(Cc2ccc(N(C)C)cc2)cc1`, for which the result in assay [1] and in [5] was inactive. Moreover, the Potency result in assay [2], in [3] and in assay [6] was “inactive” in each case. In addition, the Potency in [7] is 30.8 µM (active) and 43.3 µM (active).
As to `CC(=O)CC(C)(C)O`, the outcome in assay [1] and in [5] was inactive. The Potency result in [3], in [4], in assay [6] and in assay [7] was “inactive” each time.
With `CCCCOC(=O)c1ccc(N)cc1`, the outcome in assay [1] and in assay [5] was inactive. The Potency result in assay [2], in [3], in assay [4] and in assay [6] was “inactive” each time. Besides, the Potency in [7] is 53.8 µM (active) and 23.7 µM (active).
For the molecule `COc1ccc(C)cc1N`, the outcome in assay [1] and in assay [5] was inactive. In addition, the Potency result in assay [3], in assay [4], in [6] and in assay [7] was “inactive” each time.
`CN/C(=C\[N+](=O)[O-])NCCSCc1csc(CN(C)C)n1`: the call in assay [1], in assay [5] and in assay [10] was inactive. Further, the Potency entry in assay [2], in [3], in assay [4], in assay [6], in assay [7] and in assay [9] was “inactive” in each case. For the same molecule, in assay [8], the max activation is -2.39% (inactive).
As for `CC(CCO)CC(C)(C)C` (stereo unspecified), the outcome in assay [1] and in [5] was inactive. Besides, the Potency result in assay [3], in [4], in [6] and in [7] was “inactive” in each case.
Turning to `CC(C)CCCCCCCOC(=O)CCCCC(=O)OCCCCCCCC(C)C`, the molecule was classed as inactive in assay [1] and in [5]. Besides, the Potency entry in assay [3], in assay [4] and in assay [6] was “inactive” in each case. For the same molecule, in assay [7], the Potency was 50.4 µM (active) and inactive.
For the molecule `CC(=O)OCCOC(C)=O`, the result in [1] and in [5] was inactive. In addition, the Potency entry in [3], in [4], in assay [6] and in assay [7] was “inactive” each time.
As to `NCCCCCCN`, the outcome in assay [1] and in assay [5] was inactive. Further, the Potency result in assay [3], in assay [6] and in [7] was “inactive” in each case. For the same molecule, in assay [4], the Potency is 2.75 µM (active) and 19.3 µM (active).
Regarding `CCCCCCCCCCO`, the result in assay [1] and in [5] was inactive. Also, the Potency result in assay [2], in assay [3], in assay [4], in [6] and in assay [7] was “inactive” in each case.
On to `COCCOC(=O)c1ccccc1C(=O)OCCOC`, for which the molecule was called inactive in assay [1] and in assay [5]. The Potency entry in [3], in [4], in [6] and in assay [7] was “inactive” in each case.
As for `Cc1ccc(S(=O)(=O)N=C=O)cc1`, the outcome in assay [1] and in assay [5] was inactive. Also, the Potency result in assay [3] and in assay [7] was “inactive” each time. Also, the Potency in assay [4] is 6.73 µM (active) and inactive; in assay [6] it was 53.4 µM (active) and inactive.
For the molecule `O=C(O)c1ccc(S(=O)(=O)N(Cl)Cl)cc1`, the result in assay [1], in [5] and in assay [10] was inactive. Besides, the Potency entry in [2], in [3], in assay [4], in assay [6], in [7] and in assay [9] was “inactive” each time. Moreover, in [8], the max activation was 4.13% (inactive).
For the molecule `CCCCCCCCCCCC(=O)OC`, the result in assay [1] and in [5] was inactive. The Potency result in assay [3], in assay [4], in assay [6] and in assay [7] was “inactive” throughout.
Turning to `CN1C(=O)CC[C@H]1c1cccnc1`, the molecule was classed as inactive in assay [1] and in assay [5]. For the same molecule, the Potency result in assay [2], in [3], in assay [4] and in [6] was “inactive” throughout. Also, the max activation in assay [8] is -3.2% (inactive).
